Assay outcomes from PubChem BioAssay.
The list is not random: actives were taken first. Their share in the collection is about 9.5%.
HPGD inh: inhibitors of human 15-hydroxyprostaglandin dehydrogenase (HPGD). P15428. purified HPGD, NADH fluorescence kinetic, PGE2 substrate. Potency, µM, inactives show at the top dose activity change, negative = inhibition, usual class: inhibitors. 4.3% of 150,000 active; active = well fitted inhibition curve with a large enough effect, not every such curve was filed as active; inconclusive = small, poorly fitted or top-dose-only effect, or another doubt; inactive = no such curve, though single readings can be large or run the other way
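20 nM HPGD preincubated 15 min at room temperature with compound in 50 mM Tris-HCl pH 8, 0.01% Tween 20. Started with 1 mM NAD+ and 30 uM prostaglandin E2; NADH fluorescence (360/450 nm) read 5 times over 30-s intervals, last minus first.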
ALDH1A1 inh: blocks purified human ALDH1A1 activity | P00352 | Purified ALDH1A1, NADH fluorescence, propionaldehyde substrate | Potency, µM (doses to about 75.3 µM), for inactives: top-dose activity, negative = inhibition, most hits filed as inhibitors | 7.3% of 220,000 active | AID 1030; active = well fitted inhibition curve with a large enough effect, not every such curve was filed as active; inconclusive = small, poorly fitted or top-dose-only effect, or another doubt; inactive = no such curve, though single readings can be large or run the other way;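 note: plate controls were no enzyme wells and a reference inhibitor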
Target sequence (P00352 whole entry, looked up): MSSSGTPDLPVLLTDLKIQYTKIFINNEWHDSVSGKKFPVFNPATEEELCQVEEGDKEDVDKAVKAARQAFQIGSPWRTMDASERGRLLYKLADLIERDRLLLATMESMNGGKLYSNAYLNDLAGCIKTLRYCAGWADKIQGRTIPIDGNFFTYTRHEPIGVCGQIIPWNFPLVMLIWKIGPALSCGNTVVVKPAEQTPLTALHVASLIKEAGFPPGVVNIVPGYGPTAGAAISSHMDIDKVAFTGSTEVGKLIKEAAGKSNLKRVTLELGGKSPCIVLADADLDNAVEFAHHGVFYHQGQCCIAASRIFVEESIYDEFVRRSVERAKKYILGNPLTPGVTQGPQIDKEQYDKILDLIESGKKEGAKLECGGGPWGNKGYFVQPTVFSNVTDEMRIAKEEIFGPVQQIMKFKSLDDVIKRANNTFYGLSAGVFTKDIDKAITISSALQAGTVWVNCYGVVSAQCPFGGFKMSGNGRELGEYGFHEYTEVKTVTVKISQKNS
Tau fluor cs: counter-screen for tau fibril formation inhibitors. tau K18 P301L Alexa594 fluorescence, heparin fibrillization. Potency, µM (top dose mostly 57.7 µM), for inactives: top-dose activity change, negative = decrease. 0.93% of 280,000 active. AID 1463; note: nearly all actives have a fitted effect of over 55% in size
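Human tau K18 P301L (15 uM unlabeled, 0.24 uM Alexa 594-labeled) in 100 mM sodium acetate pH 7 with 20 uM heparin, 6 hr at 37 C. ThT 30 uM added, 1 hr ambient; Alexa 594 FP and total fluorescence read at 555/632 nm.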
Tau fibril FP: inhibitors of human tau fibril formation. 0.39% of 280,000 active. Potency, µM (doses to about 57.7 µM), for inactives: top-dose activity, negative = inhibition, hits mostly inhibitors. K18 P301L tau heparin fibrillization, Alexa594 FP, 6 h. P10636; note: nearly all actives have a fitted effect of over 55% in size
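Steps: dispense K18 P301L tau (15 uM plus 0.24 uM Alexa 594 tracer, final) in pH 7 sodium acetate; add compound; add heparin (20 uM final); incubate 6 hr, 37 C; add ThT (30 uM final); after 1 hr ambient, read FP.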
NPSR antag: antagonists of human neuropeptide S receptor cAMP signaling; CHO-NPSR cells, cAMP TR-FRET, antagonist mode; Potency, µM (titrated, usually from 38.3 µM), for inactives: at the highest dose activity change, negative = inhibition, most hits filed as inhibitors; 1% of 220,000 active; AID 1461; note: nearly all actives have a fitted effect of over 50% in size
Tau ThT inhib: blocks human tau fibril formation measured by thioflavin T | P10636 | recombinant tau K18 P301L, heparin-induced fibrillization, ThT fluorescence | Potency, µM (highest dose often 57.4 µM), for inactives: at the top dose activity, negative = inhibition, usual class: inhibitors | 2.1% of 270,000 active | AID 1460; note: nearly all actives have a fitted effect of over 55% in size
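ThT emission at 510 nm, taken 1 hr after adding 30 uM dye, quantifies aggregates formed when 20 uM heparin acts on human tau K18 P301L for 6 hr at 37 C.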
* = called active by the depositor; ? = inconclusive; · = not tested or not shown; [ ] = dose if it differs, or a comment. Unless noted, calls come from the whole dose curve; as a rule, active = well fitted curve in the direction sought with a large enough effect; inconclusive = small, poorly fitted or top-dose-only effect, or another doubt; inactive = no such curve, though single readings can be large; an effect the other way counts as inactive or inconclusive. Unless noted, % is set by controls: 0 for no effect and ±100 for the full control effect; potency is the fitted concentration of half-maximal effect.

SMILES	HPGD inh	ALDH1A1 inh	Tau fluor cs	Tau fibril FP	NPSR antag	Tau ThT inhib
c1cncc(CNCc2cccnc2)c1	-3%	0%[13.5 µM]	·	·	·	·
Cc1cccc(C(=O)N2CCN(c3ccc(C(F)(F)F)cn3)CC2)c1C	-6%	-17%	-11%	13%	-11%[46.1 µM]	-8%
COc1ccc(OCC#CCN2CC(C)OC(C)C2)cc1 (stereo unspecified)	·	6.3µM*	0%	1%	1%	-6%
N#C/C(=C/c1ccc(N2CCCCC2)o1)C(=O)Nc1ccc2ccccc2c1	?	?	?	10%	-31%	13µM*
CCOC(=O)CSC1=C(C#N)C(c2sccc2C)C(C(C)=O)=C(C)N1 (stereo unspecified)	-15%	22µM*	-21%	-11%	-23%[46.1 µM]	?
CN1C2CCC1/C(=C\c1ccc(F)cc1)C(=O)/C2=C/c1ccc(F)cc1	-4%	-1%	-8%	-1%	-58%	?
C1CCN=C(NC23CC4CC(CC(C4)C2)C3)CC1	-6%	7%	-2%	3%	14%	-4%
COc1ccc2c(c1)Cc1cc(N=[N+]([O-])c3ccc4c(c3)Cc3cc(OC)ccc3-4)ccc1-2	-11%	?	·	·	·	·
Cc1ccc(C(CC(=O)Nc2ccc(C)cc2C)N2Cc3ccccc3C2=O)cc1 (stereo unspecified)	·	·	-18%	-1%	·	-15%
OCCOCCN1CCN([C@@H](c2ccccc2)c2ccc(Cl)cc2)CC1	-8%	-6%[20.9 µM]	·	·	·	·
O=C(Nc1nc2n(n1)C(c1ccc(F)cc1)C=C(c1ccc(Cl)cc1)N2)c1ccc([N+](=O)[O-])cc1 (stereo unspecified)	·	·	2%	3%	·	-2%
O=C(/C=C\c1ccccc1)c1ccccc1O	·	1%[13.5 µM]	-1%[11.6 µM]	-2%[11.6 µM]	·	-9%[11.5 µM]
Cc1ccnc(SCc2cc(=O)c(OC(=O)c3ccc(Cl)c([N+](=O)[O-])c3)co2)n1	?	7.5µM*	-1%	-3%	8%	5%
CCOc1ccc(N2C(=O)CC(N(Cc3ccco3)C(=O)CC)C2=O)cc1 (stereo unspecified)	·	?	-3%	-1%	2%	-10%
CC1CCN(C(=O)C2CCC(CNS(=O)(=O)c3cccc4cccnc34)CC2)CC1 (stereo unspecified)	0.89µM*	?	-14%	4%	-21%[46.1 µM]	?
CCOC(=O)c1c(NC(=O)c2noc(C)c2[N+](=O)[O-])sc(C(C)=O)c1C	·	25µM*	-9%	2%	-33%	-7%
CCc1nnc(N2C(=O)c3ccccc3C2(O)c2ccccc2)s1 (stereo unspecified)	·	·	-39%	8%	-3%	·
CCC(=O)Nc1ccccc1-c1nc2ccccc2n(C(CC)C(=O)Nc2cccc(C(C)=O)c2)c1=O (stereo unspecified)	·	·	2%	5%	·	2%
CCN1C(=O)/C(=c2\sc3nc(=O)c(Cc4ccccc4)nn3c2=O)c2ccccc21	·	·	-14%	-17%	48%	20µM*
COC(=O)C1=C(NC(C)=O)CCS1	-12%	-3%	-8%	-8%	13%	-3%
CCCCOc1ccc(C(=O)Nc2ccc(N3CCN(C(=O)C(C)C)CC3)cc2)cc1	-15%	-2%	-26%	-1%	0%[46.1 µM]	2µM*
Cc1cccc(CN2CCN(c3nc4nonc4nc3NC3CC3)CC2)c1	·	16µM*	-11%	-4%	26%	-7%
Cc1sc2nc(SCC(=O)N3CCCCC3)[nH]c(=O)c2c1C	16µM*	?	-6%	-4%	-24%[46.1 µM]	-21%
CC1(C)Cc2nc3oc4c(=O)n(CC(=O)Nc5ccc(Cl)cc5)cnc4c3cc2CO1	·	·	-16%	2%	2%	·
